Compounds with a hit are over-represented: about 1.6% of the library has one in this group of screens.
DTT redox prof: compounds producing H2O2 with reducing agent – biochemical, NIH compound library profiling, artefact control for MLSCN library redox annotation, primary screen; AID 878; actives 0.03% (n = 200,000); DTT-dependent redox cycling H2O2, phenol red/HRP absorbance; 100% = 100 µM peroxide control, 0% = buffer; activation, % at 10 µM;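 active means activation of at least 50% relative to the plate's high and low controls in the primary single-dose screen; inactive means activation below 50%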;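 further: compound incubated with DTT at 0.8 mM final as the reducing agent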
Arbovirus anti: antivirals against arbovirus infection; arbovirus infection cell-based antiviral screen; inhibition, % at 10 µM; actives 0.37% (n = 200,000); in the data active means inhibition above about 30%
S1P4 antagonist: blocks the human S1P4 receptor | actives 0.26% (n = 220,000) | O95977 | AID 1510 | S1P4-expressing cells, antagonist mode, reporter read-out | inhibition, % at 4.98 µM; in the data active means inhibition above about 29%
S1P4 ag: human S1P4 receptor agonism; O95977; S1P4-expressing cell line, agonist reporter assay; activation, % at 4.98 µM; actives 0.35% (n = 220,000); AID 1509; in the data active means activation above about 11%
p97 ATPase inh: blocks human p97 ATPase activity | inhibition, % at 8 µM | actives 0.42% (n = 220,000) | recombinant p97 ATPase, Kinase-Glo ATP luminescence, 3 h; in the data active means inhibition above about 15%
S1P3 antag: S1P3 (human) receptor antagonism; Q99500; CHO S1P3 NFAT-BLA reporter, FRET fluorescence, antagonist mode; inhibition, % at 4.98 µM; actives 0.27% (n = 170,000);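 active means inhibition above the plate cutoff, the mean inhibition of test wells on that plate plus 3 SD, cut at about 28% in these data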;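 further: cells challenged with S1P at its EC80 of 0.8 µM; blue over green emission ratio from cleaved BLA substrate after 4 h stimulation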
S1P4 agonist cf: human S1P4 agonism, confirmation. shares compounds with S1P4 ag. actives 7% (n = 740). activation, % at 4.98 µM. S1P4 agonist cell-based reporter assay; in the data active means activation above about 12%
S1P1 agonist: activates human S1P1, counter-screen for S1P4 agonists | actives 4% (n = 740) | AID 1563 | S1P1 agonist cell-based assay, activation | activation, % at 4.98 µM | shares compounds with S1P4 ag; in the data active means activation above about 21%
Target sequence (P21453 whole entry, looked up): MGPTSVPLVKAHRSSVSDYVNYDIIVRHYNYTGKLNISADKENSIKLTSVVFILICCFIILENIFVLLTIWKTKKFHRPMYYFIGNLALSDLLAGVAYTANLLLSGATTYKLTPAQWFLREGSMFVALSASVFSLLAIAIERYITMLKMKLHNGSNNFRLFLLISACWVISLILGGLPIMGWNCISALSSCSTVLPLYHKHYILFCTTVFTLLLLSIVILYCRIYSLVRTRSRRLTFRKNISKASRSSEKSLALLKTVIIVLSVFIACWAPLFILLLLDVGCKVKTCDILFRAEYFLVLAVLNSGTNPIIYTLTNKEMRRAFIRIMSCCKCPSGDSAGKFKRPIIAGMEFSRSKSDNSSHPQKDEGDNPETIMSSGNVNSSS
Of the large screens only hits and unclear results are named; the others gave an inactive call (follow-up assays come after a bar, where shown).

CCCCC(=O)NCCc1ccc(OC)cc1	S1P4 ag 26 (no result: S1P3 antag) | S1P4 agonist cf inactive | S1P1 agonist inactive
CCCCN(CCCC)S(=O)(=O)c1c(C)[nH]c(=O)[nH]c1=O	none
O=C(NCC1CCCO1)c1cc(C(=O)C2CCCCC2)c[nH]1 (stereo unspecified)	none
COc1ccccc1C1(O)CCN(CC(=O)Nc2nc(-c3ccccc3)cs2)CC1	S1P4 ag 21 | S1P4 agonist cf inactive | S1P1 agonist inactive
COc1ccc(CCNC(=O)CSc2nc3[nH]ncc3c(=O)[nH]2)cc1OC	none
Cc1cc(C(=O)CN2C(=O)C(=O)N(Cc3ccccc3)C2=O)c(C)n1-c1ccccc1F	S1P4 ag 13 | S1P4 agonist cf inactive | S1P1 agonist inactive
Cc1csc(NC(=O)CCc2c(C)nc3cc(-c4ccc(Cl)cc4)nn3c2C)n1	S1P4 ag 196 | S1P4 agonist cf inactive | S1P1 agonist inactive
COc1ccc2cc(OC)c(C(=O)N3CCOCC3)cc2c1	S1P4 ag 14 | S1P4 agonist cf inactive | S1P1 agonist inactive
Nc1cc(OCC(F)(F)F)cc([N+](=O)[O-])c1	none
COCCNC(=O)/C(C#N)=c1\s/c(=C\c2ccccc2OC(F)F)c(=O)n1Cc1ccccc1	S1P4 ag 12 | S1P4 agonist cf inactive | S1P1 agonist inactive
COc1ccc(Nc2nc(Nc3ccc(OC)cc3OC)nc(N3CCN(C)CC3)n2)c(OC)c1	none
CCOC(=O)c1cnn2c1[nH]c(=O)c1ccccc12	S1P4 ag 255 (no result: S1P3 antag) | S1P4 agonist cf inactive | S1P1 agonist inactive
O=C(Cc1ccc(Cl)cc1)Nc1ncc([N+](=O)[O-])s1	none
CCCNc1ccc(C(=O)OCC)cc1[N+](=O)[O-]	S1P4 ag 34 | S1P4 agonist cf inactive | S1P1 agonist inactive
COc1cccc(C2/C(=C(\O)c3ccc4c(c3)OCO4)C(=O)C(=O)N2CCN(C)C)c1OC (stereo unspecified)	none
Cn1c(-c2nnn(-c3ccc(F)cc3)n2)cc2ccccc21	none
COc1ccc2nc(NC3=NC(C(=O)Nc4ccc(C)cc4)CC(=O)N3)nc(C)c2c1 (stereo unspecified)	S1P4 ag 38 | S1P4 agonist cf inactive | S1P1 agonist inactive
COc1cccc(NC(=O)CN(c2cccc(C(F)(F)F)c2)S(C)(=O)=O)c1	S1P4 ag 12 | S1P4 agonist cf inactive | S1P1 agonist inactive
CCOC(=O)c1cnc(-c2ccccc2O)nc1Cl	none
Cc1cc(Br)c2c(c1)C(O)(N1CCCCC1C)C(=O)N2 (stereo unspecified)	none
COCCn1c(N)c(C(=O)NCC2CCCO2)c2nc3ccccc3nc21 (stereo unspecified)	none (no result: S1P3 antag)
Cc1cc(C)nc(/N=C(\N)Nc2cccc([N+](=O)[O-])c2)n1	S1P4 ag 12 | S1P4 agonist cf inactive | S1P1 agonist inactive
COc1ccccc1C1CC(c2ccco2)=NN1S(C)(=O)=O (stereo unspecified)	S1P4 ag 30 | S1P4 agonist cf inactive | S1P1 agonist inactive
COc1cccc(N=Nc2c(=O)[nH]n3c(=O)c4c([nH]c23)CCC4)c1	none
Clc1cccc(NCc2cn3cccnc3n2)c1	none
CCc1nc(N)c(C#N)c(-c2cccc3ccccc23)c1C	S1P4 ag 16 (no result: S1P3 antag) | S1P4 agonist cf inactive | S1P1 agonist inactive
COc1ccc(C[C@H]2CN3C(=NC[C@@H]3Cc3ccc(O)cc3)N2CCNC(=O)c2ccc(C)c(Br)c2)cc1	none
Cc1ccc(CCC(=O)Nc2ccccc2F)s1	S1P4 ag 185 | S1P4 agonist cf inactive | S1P1 agonist inactive
COc1ccc(/C=N/NC(=O)c2cccc(COCC(F)(F)C(F)F)c2)cc1	none
CNC(=O)/C(C#N)=c1\s/c(=C/C(=O)OC)c(=O)n1-c1ccccc1	none (no result: S1P3 antag)
O=C1OCCN/C1=C\C(=O)c1ccc(Cl)cc1	none (no result: DTT redox prof, Arbovirus anti)
Cc1ccc(Cn2c(=N)c(C(=O)NCc3ccco3)cc3c(=O)n4ccccc4nc32)cc1	none
COc1ccc(Cl)cc1C(=O)Nn1cnc2ccccc2c1=O	S1P4 ag 137 | S1P4 agonist cf inactive | S1P1 agonist inactive
CCC(=O)Nc1ccc(N2CCOCC2)c(S(=O)(=O)Nc2ccc(OC)cc2)c1	none
